Experimental data as given in PubChem BioAssay (NCATS).
“And” between values parts separate entries of the source, which are not always exact repeats. Identical values can stand only once. Results filed as inconclusive are left out. Unmarked numbers belong to inactive results. The source made the active and inactive calls. Calls follow the shape of the dose curve; as a rule, active = well fitted inhibition curve with a large enough effect; inconclusive = small, poorly fitted or top-dose-only effect; inactive = flat fitted curve, though single readings scatter.

tested on: CP238; assay: qHTS profiling for inhibitors of Plasmodium falciparum proliferation (AID 504749); also: nearly all actives have a fitted effect of over 60% in size;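 as to activity, negative = inhibition: 0% = DMSO vehicle and full inhibition = artemisinin control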; details: P. falciparum in erythrocytes, SYBR Green DNA, 72 h; series mostly up to 28.7 µM; activity, negative = inhibition: at the top concentration
Procedure, shortened: (§1)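 Each compound contacts P. falciparum-infected red blood cells for 72 h at 37 C; lysis buffer (Tris, EDTA, saponin, Triton X, SYBR Green I) is added and fluorescence measured next morning; values normalized to controls.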
Potency is read from the fitted curve at half-maximal effect.

Row | SMILES | activity, negative = inhibition | Potency
1 | CCC1(c2ccccc2)CCC(=O)NC1=O (stereo not drawn) | 2.79% | 
2 | C[N+]1(CCC(C(N)=O)(c2ccccc2)c2ccccc2)CCCCC1 | 2.32% | 
3 | CCC(=O)O[C@H]1CC[C@H]2[C@@H]3CCC4=CC(=O)CC[C@]4(C)[C@H]3CC[C@]12C | 7.39% [at 12.8 µM] | 
4 | OC(c1ccccc1)(c1ccccc1)C1CCNCC1 | 1.68% [at 12.8 µM] | 
5 | CC(C)[N+](C)(CCC(C(N)=O)(c1ccccc1)c1ccccc1)C(C)C | 3.34% [at 12.8 µM] | 
6 | Cc1ncc2n1-c1ccc(Cl)cc1C(c1ccccc1F)=NC2 | 5.11% | 
7 | Cc1ccc(N=CN(C)C=Nc2ccc(C)cc2C)c(C)c1 | 1.25% | 
8 | CC(C)NCC(O)c1ccc(N)c(C#N)c1 (stereo not drawn) | 4.69% | 
9 | CNC(=O)Oc1cccc2ccccc12 | -5.49% | 
10 | CCNc1nc(Cl)nc(NCC)n1 | 1.63% | 
11 | CC[n+]1c(-c2ccccc2)c2cc(N)ccc2c2ccc(N)cc21 |  | 112 nM (active) and 355 nM (active)
12 | CCCCCCCCCCCC[N+](C)(C)CCOc1ccccc1 |  | 7.94 µM (active)
13 | CCOC(=O)NC(O)C(Cl)(Cl)Cl (stereo not drawn) | 7.59% | 
14 | CCN(Cc1ccc(Cl)nc1)/C(=C/[N+](=O)[O-])NC | 6.13% | 
15 | C[C@H]1C(=O)O[C@@H]2CCN3CC=C(COC(=O)[C@](C)(O)[C@]1(C)O)[C@H]23 | 2.01% | 
16 | Oc1c(Br)cc(Br)cc1Br | -1.73% | 

Row | SMILES | activity, negative = inhibition | Potency
17 | C[C@]12CC[C@H]3[C@@H](CC=C4C[C@@H](O)CC[C@@]43C)[C@@H]1CC[C@@H]2O | 4.93% | 
18 | COP(=O)(OC)C(O)C(Cl)(Cl)Cl (stereo not drawn) | -0.796% | 
19 | CCN(CC)C(C)C(=O)c1ccccc1 (stereo not drawn) | -1.72% | 
20 | COP(=O)(OC)OC=C(Cl)Cl | 4.95% | 
21 | CNC(=O)NC(O)C(Cl)(Cl)Cl (stereo not drawn) | 2.75% | 
22 | NC(=O)CN1CCCC1=O | 5.91% [at 12.8 µM] | 
23 | CCC1(CC)C(=O)NC(=O)NC1=O | 3.44% | 
24 | O=c1n(Cl)c(=O)n(Cl)c(=O)n1Cl | 0.37% | 
25 | CC(C)C(Br)C(=O)NC(N)=O (stereo not drawn) | 7.13% | 
26 | CN(C)C(=S)SSC(=S)N(C)C |  | 3.55 µM (active)
27 | COP(=S)(OC)Oc1ccc(Sc2ccc(OP(=S)(OC)OC)cc2)cc1 | 1.39% | 
28 | NCc1cccnc1 | -0.358% | 
29 | COc1ccc(C(=O)N2CCCC2=O)cc1 | 2.25% | 
30 | c1ccc2nc(N3CCNCC3)ccc2c1 | 12.3% | 
31 | CC(C)(C)OC(=O)c1ncn2c1[C@@H]1CCCN1C(=O)c1c(Br)cccc1-2 | -17% | 

tested on: CP247; assay: as above; details: P. falciparum in erythrocytes, SYBR Green DNA, 72 h; series mostly up to 28.7 µM; activity, negative = inhibition: at the top concentration
Procedure, shortened: as §1

Row | SMILES | activity, negative = inhibition | Potency
32 | CCC1(c2ccccc2)CCC(=O)NC1=O (stereo not drawn) | 2.32% | 
33 | C[N+]1(CCC(C(N)=O)(c2ccccc2)c2ccccc2)CCCCC1 | 14% | 
34 | CCC(=O)O[C@H]1CC[C@H]2[C@@H]3CCC4=CC(=O)CC[C@]4(C)[C@H]3CC[C@]12C | 3.02% [at 12.8 µM] | 
35 | OC(c1ccccc1)(c1ccccc1)C1CCNCC1 | 3.67% [at 12.8 µM] | 
36 | CC(C)[N+](C)(CCC(C(N)=O)(c1ccccc1)c1ccccc1)C(C)C | 6.13% [at 12.8 µM] | 
37 | Cc1ncc2n1-c1ccc(Cl)cc1C(c1ccccc1F)=NC2 | -3.55% | 
38 | Cc1ccc(N=CN(C)C=Nc2ccc(C)cc2C)c(C)c1 | 12.8% | 
39 | CC(C)NCC(O)c1ccc(N)c(C#N)c1 (stereo not drawn) | 2.73% | 
40 | CNC(=O)Oc1cccc2ccccc12 | -12.9% | 
41 | CCNc1nc(Cl)nc(NCC)n1 | 5.58% | 
42 | CC[n+]1c(-c2ccccc2)c2cc(N)ccc2c2ccc(N)cc21 |  | 282 nM (active) and 631 nM (active)
43 | CCCCCCCCCCCC[N+](C)(C)CCOc1ccccc1 |  | 7.08 µM (active)
44 | CCOC(=O)NC(O)C(Cl)(Cl)Cl (stereo not drawn) | 16% | 
45 | CCN(Cc1ccc(Cl)nc1)/C(=C/[N+](=O)[O-])NC | 11% | 
46 | C[C@H]1C(=O)O[C@@H]2CCN3CC=C(COC(=O)[C@](C)(O)[C@]1(C)O)[C@H]23 | 5.74% | 
47 | Oc1c(Br)cc(Br)cc1Br | 3.45% | 

Row | SMILES | activity, negative = inhibition | Potency
48 | C[C@]12CC[C@H]3[C@@H](CC=C4C[C@@H](O)CC[C@@]43C)[C@@H]1CC[C@@H]2O | 14.3% | 
49 | COP(=O)(OC)C(O)C(Cl)(Cl)Cl (stereo not drawn) | -17.8% | 
50 | CCN(CC)C(C)C(=O)c1ccccc1 (stereo not drawn) | 1.61% | 
51 | COP(=O)(OC)OC=C(Cl)Cl | -3.28% | 
52 | CNC(=O)NC(O)C(Cl)(Cl)Cl (stereo not drawn) | 0.414% | 
53 | NC(=O)CN1CCCC1=O | 9.24% [at 12.8 µM] | 
54 | CCC1(CC)C(=O)NC(=O)NC1=O | 0.79% | 
55 | O=c1n(Cl)c(=O)n(Cl)c(=O)n1Cl | -14.6% | 
56 | CC(C)C(Br)C(=O)NC(N)=O (stereo not drawn) | 1.86% | 
57 | CN(C)C(=S)SSC(=S)N(C)C |  | 2.82 µM (active)
58 | COP(=S)(OC)Oc1ccc(Sc2ccc(OP(=S)(OC)OC)cc2)cc1 | 6.25% | 
59 | NCc1cccnc1 | 5.56% | 
60 | COc1ccc(C(=O)N2CCCC2=O)cc1 | 1.42% | 
61 | c1ccc2nc(N3CCNCC3)ccc2c1 | 19% | 
62 | CC(C)(C)OC(=O)c1ncn2c1[C@@H]1CCCN1C(=O)c1c(Br)cccc1-2 | 3.48% | 

tested on: CP250; assay: as above; details: P. falciparum in erythrocytes, SYBR Green DNA, 72 h; series mostly up to 28.7 µM; activity, negative = inhibition: at the top concentration
Procedure, shortened: as §1

Row | SMILES | activity, negative = inhibition | Potency
63 | CCC1(c2ccccc2)CCC(=O)NC1=O (stereo not drawn) | 4.69% | 
64 | C[N+]1(CCC(C(N)=O)(c2ccccc2)c2ccccc2)CCCCC1 | 3.16% | 
65 | CCC(=O)O[C@H]1CC[C@H]2[C@@H]3CCC4=CC(=O)CC[C@]4(C)[C@H]3CC[C@]12C | 5.61% [at 12.8 µM] | 
66 | OC(c1ccccc1)(c1ccccc1)C1CCNCC1 | -3.22% [at 12.8 µM] | 
67 | CC(C)[N+](C)(CCC(C(N)=O)(c1ccccc1)c1ccccc1)C(C)C | -2.4% [at 12.8 µM] | 
68 | Cc1ncc2n1-c1ccc(Cl)cc1C(c1ccccc1F)=NC2 | -4.35% | 
69 | Cc1ccc(N=CN(C)C=Nc2ccc(C)cc2C)c(C)c1 | 3.4% | 
70 | CC(C)NCC(O)c1ccc(N)c(C#N)c1 (stereo not drawn) | 0.748% | 
71 | CNC(=O)Oc1cccc2ccccc12 | -13.2% | 
72 | CCNc1nc(Cl)nc(NCC)n1 | 7.74% | 
73 | CC[n+]1c(-c2ccccc2)c2cc(N)ccc2c2ccc(N)cc21 |  | 178 nM (active) and 355 nM (active)
74 | CCCCCCCCCCCC[N+](C)(C)CCOc1ccccc1 |  | 7.94 µM (active)
75 | CCOC(=O)NC(O)C(Cl)(Cl)Cl (stereo not drawn) | 12.8% | 
76 | CCN(Cc1ccc(Cl)nc1)/C(=C/[N+](=O)[O-])NC | 1.4% | 
77 | C[C@H]1C(=O)O[C@@H]2CCN3CC=C(COC(=O)[C@](C)(O)[C@]1(C)O)[C@H]23 | 5.13% | 
78 | Oc1c(Br)cc(Br)cc1Br | 11.1% | 

Row | SMILES | activity, negative = inhibition | Potency
79 | C[C@]12CC[C@H]3[C@@H](CC=C4C[C@@H](O)CC[C@@]43C)[C@@H]1CC[C@@H]2O | 0.32% | 
80 | COP(=O)(OC)C(O)C(Cl)(Cl)Cl (stereo not drawn) | -9.43% | 
81 | CCN(CC)C(C)C(=O)c1ccccc1 (stereo not drawn) | 4.97% | 
82 | COP(=O)(OC)OC=C(Cl)Cl | 6.95% | 
83 | CNC(=O)NC(O)C(Cl)(Cl)Cl (stereo not drawn) | 9.22% | 
84 | NC(=O)CN1CCCC1=O | 1.22% [at 12.8 µM] | 
85 | CCC1(CC)C(=O)NC(=O)NC1=O | 2.42% | 
86 | O=c1n(Cl)c(=O)n(Cl)c(=O)n1Cl | -7.7% | 
87 | CC(C)C(Br)C(=O)NC(N)=O (stereo not drawn) | 6.86% | 
88 | CN(C)C(=S)SSC(=S)N(C)C |  | 3.16 µM (active)
89 | COP(=S)(OC)Oc1ccc(Sc2ccc(OP(=S)(OC)OC)cc2)cc1 | 10.6% | 
90 | NCc1cccnc1 | 5.79% | 
91 | COc1ccc(C(=O)N2CCCC2=O)cc1 | 9.69% | 
92 | c1ccc2nc(N3CCNCC3)ccc2c1 | 1.92% | 
93 | CC(C)(C)OC(=O)c1ncn2c1[C@@H]1CCCN1C(=O)c1c(Br)cccc1-2 | 1.05% | 
